Only some compounds are listed: those with a hit (about 7.4% of all), similar ones and a draw of the others.
Rab9 prom act = activators of Rab9 promoter; Huh7 Rab9 promoter-luciferase reporter, luminescence, 24 h; Potency, µM (highest dose often 9.22 µM), without a hit: top-dose activation, negative = inhibition, actives largely listed as activators; hit rate 2.8% among 320,000; AID 485297; also: % of control where 0% means no effect; nearly all actives have a fitted effect of over 60% in size
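Luminescence read-out: Huh7 cells stably expressing Rab9-luciferase, treated 24 h with compound at 37 °C, then lysed with luciferase reagent for 10 min at ambient before reading.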
ELG1 genotoxic = induces genotoxicity in HEK293T cells with luciferase-tagged ELG1; HEK293T ELG1-luciferase reporter, luminescence, 16 h; Potency, µM (doses to about 46 µM), inactives show at the top dose activity change, positive = activation, hits mostly activators; hit rate 1.3% among 330,000; AID 504466; also: % of control where 0% means no effect; nearly all actives have a fitted effect of over 60% in size
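Screening used a luciferase reporter fused to human ELG1 in HEK293T cells. Luminescence was read on a CCD plate imager after 16 hr exposure and 30 min ONE-Glo incubation.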
FLuc counter = counter-screen for miR-21 project: firefly luciferase inhibitors or activators; purified FLuc, Km substrates, luminescence inhibition; Potency, µM (highest dose often 57.5 µM), without a hit: top-dose activity change, negative = inhibition, actives largely listed as inhibitors; hit rate 6.9% among 360,000; AID 588342;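 also: plate controls were vehicle for no effect and reference inhibitor for full effect; nearly all actives have a fitted effect of over 55% in size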
Target sequence (P08659 whole entry, looked up): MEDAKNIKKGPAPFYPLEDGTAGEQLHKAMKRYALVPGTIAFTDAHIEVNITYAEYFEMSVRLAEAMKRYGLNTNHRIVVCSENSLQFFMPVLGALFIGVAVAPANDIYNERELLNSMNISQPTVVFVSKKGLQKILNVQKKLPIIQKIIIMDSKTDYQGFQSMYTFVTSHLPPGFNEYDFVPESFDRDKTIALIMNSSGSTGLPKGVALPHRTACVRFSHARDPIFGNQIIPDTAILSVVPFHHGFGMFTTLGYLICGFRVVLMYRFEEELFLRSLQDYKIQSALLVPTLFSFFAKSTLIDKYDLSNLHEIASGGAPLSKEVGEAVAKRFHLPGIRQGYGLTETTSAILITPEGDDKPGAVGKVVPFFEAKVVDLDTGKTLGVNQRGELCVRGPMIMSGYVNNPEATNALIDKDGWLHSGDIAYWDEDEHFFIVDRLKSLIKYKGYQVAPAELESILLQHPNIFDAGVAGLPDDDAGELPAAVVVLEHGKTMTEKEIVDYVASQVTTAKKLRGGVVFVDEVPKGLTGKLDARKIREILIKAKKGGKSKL
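Biochemical qHTS of compounds, final roughly 60 µM downward over six points, against 10 nM purified firefly luciferase using Km concentrations of substrates (10 uM D-luciferin, 10 uM ATP) in Tris acetate pH 7.5 buffer; luminescence output.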
SMN2 splice enh = enhancers of SMN2 splice variant expression. HEK293 SMN2-luciferase splicing reporter, luminescence, 30-36 h. Potency, µM (highest dose often 46.1 µM), for inactives: at the highest dose activity change, positive = activation, hits mostly activators. hit rate 2.8% among 210,000. AID 1458; also: % of control where 0% means no effect; nearly all actives have a fitted effect of over 55% in size
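HEK293 cells carry an SMN2 minigene-luciferase reporter in which exon 7 inclusion puts luciferase in frame. Cells were seeded at 2000 cells/well, attached for 10-12 hours, then exposed to compounds for 30-36 hours at 37C before ONE-Glo luminescence.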
NPC1 prom act = activators of NPC1 promoter. Huh7 NPC1 promoter luciferase reporter, 24 h. Potency, µM (series often up to 9.22 µM), for inactives: at the top dose activation, most hits filed as activators. hit rate 2.4% among 320,000. AID 485313; also: % of control where 0% means no effect; nearly all actives have a fitted effect of over 60% in size
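Readout is luciferase luminescence, reflecting NPC1 promoter activation in stably transfected Huh7 cells after 24 h compound exposure at 37 °C in reduced-serum medium with 10% FBS.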
* = called active by the depositor; u = inconclusive; x = not tested or not shown; [ ] = remark or other dose. Calls follow the shape of the dose curve; as a rule, active = well fitted curve in the direction sought with a large enough effect; inconclusive = small, poorly fitted or top-dose-only effect, or another doubt; inactive = no such curve, though single readings can be large; an effect the other way counts as inactive or inconclusive. Potency is read from the fitted curve at half-maximal effect.

SMILES	Rab9 prom act	ELG1 genotoxic	FLuc counter	SMN2 splice enh	NPC1 prom act
Cn1c(C(=O)NCc2cccs2)cc2oc3ccccc3c21	u	-2%	13µM*	4.5µM*	1%
CC(OC(=O)/C=C/c1ccc2ccccc2n1)C(=O)NCc1ccccc1 (stereo not drawn)	-3%	-3%	9.5µM*	x	-6%
CC(=O)Nc1ccc(NC(=O)C(C)Sc2n[nH]c(-c3ccc(C)cc3)n2)cc1 (stereo not drawn)	u	3%	24µM*	x	13%
Cc1ccc(C(=O)COC(=O)c2cccc(O)c2)s1	4%	2%	0.43µM*	x	15%
CCc1ccccc1NC(=O)CSc1nc2ccccc2nc1Cc1cccc(OC)c1	x	x	5%	x	x
COC(CNC(=O)c1cccc2c1C(=O)N(Cc1cccnc1)C2)OC	-5%	0%	0%	0%	-4%
COc1cccc(-c2cc(N3C(=O)Nc4ccccc4N3O)n[nH]2)c1	-3%	1%	15µM*	-6%	4%
CCOC(=O)c1c(NC(=O)CCS(=O)(=O)c2ccccc2)sc2c1CCN(C(C)C)C2	-5%	-5%	-2%	x	2%
O=C(Nc1ccc(Cl)cc1C(=O)NCc1cccnc1)c1ccco1	0%	-1%	0%	u	4%
CCC(O)CNC(=O)CCc1nnc(C2(c3ccc(Cl)cc3)CCC2)o1 (stereo not drawn)	7%	2%	2%	x	-2%
COC(=O)C(C(=O)Nc1nc2ccccc2s1)C1CCCC1 (stereo not drawn)	3%	-7%	-1%	-4%	-2%
CCc1ccc(C(c2ccccc2)c2c[nH]c3ccc(C)cc23)s1 (stereo not drawn)	x	x	u	-38%	x
O=C(Cc1ccc(-c2ccccc2)cc1)Nc1ncccc1O	u	u	15µM*	x	u
COc1ccc(-c2csc3nc(-c4cccnc4)nc(N4CCC(C(N)=O)CC4)c23)cc1OC	-3%	-2%	2%	14µM*	-1%
CCc1cccc(NC(=O)CCc2c(C)nn(-c3ccc(N4CCOCC4)nn3)c2C)c1	8%	3%	17µM*	x	13%
O=C(Nc1ccccc1)c1cn2ccccc2n1	0.2µM*	u	0.95µM*	x	0.32µM*
COc1ccc(-c2nc3ccccc3o2)cc1NC(=O)c1cccnc1	x	x	11µM*	-1%	x
COc1cc(OC)c(NC(=O)c2nnn(Cc3ccc(C)cc3)c2N)cc1Cl	x	x	-9%	1%	x
O=C(COC(=O)c1ccccc1SCC(=O)N1CCCC1)Nc1ccccc1C(F)(F)F	-2%[1.84 µM]	1%	2%	x	1%
O=C(Cc1ccccc1)Nc1ccc2c(c1)CCC2	u	13%	u	x	u
Cc1nnc(SCC2=C(C(=O)O)N3C(=O)C(NC(=O)Cn4cnnn4)[C@@H]3SC2)s1 (stereo partly drawn)	x	x	x	-8%	x
COC(=O)c1ccc(NC(=O)CN(c2ccc(OC)cc2)S(C)(=O)=O)cc1	2.5µM*	u	15µM*	u	u
CCOc1ccc(S(=O)(=O)Nc2nc3ccccc3nc2Nc2ccc(OC)cc2)cc1	x	x	13µM*	-6%	x
COc1ccc(N(CC(=O)Nc2cc(C)ccc2C)S(=O)(=O)c2ccc(OC)c(OC)c2)cc1	x	x	-10%	-6%	x
Cc1ccc(CNC(=O)c2ccc(Cn3c(=O)c4ccccc4n(CC(=O)Nc4ccc(C)cc4)c3=O)cc2)cc1	x	x	1%	7%	x
SMILES	Rab9 prom act	ELG1 genotoxic	FLuc counter	SMN2 splice enh	NPC1 prom act
O=C(c1ccc(F)cc1)N1CCC(C(=O)N2CCN(c3ncccn3)CC2)CC1	x	6%	x	x	x
O=C(O)c1cccc(NC2=C(Cl)C(=O)c3ccccc3C2=O)c1	u	-24%	17µM*	4%	25%
CCOC(=O)c1ccc(NC(=S)NNC(=O)c2cc(-c3cccnc3)nc3ccccc23)cc1	11%	-17%	21µM*	x	4%
S=C(Nc1ccc2[nH]ccc2c1)NC1CCCCC1	2.5µM*	11%	13µM*	x	2.5µM*
COC(=O)c1ccccc1NC(=S)NC(=O)COc1ccccc1Cl	4%	3%	u	-2%	3%
CC(C)(C)C1CCc2c(sc(NC(=O)c3ccncc3)c2C(N)=O)C1 (stereo not drawn)	17%	-7%	2.7µM*	3%	18%
Cc1cc(NC(=O)c2ccc3nc(-c4ccccc4)c(-c4ccccc4)nc3c2)no1	-8%	11%	0%	19%	-7%
CCN(CC)c1ccc(/C=N/OCC(=O)Nc2cccc(C)c2)cc1	2%	-1%	12µM*	-6%	2%
COc1ccc(-n2ncc3c(NCC4CCCO4)ncnc32)cc1 (stereo not drawn)	0.89µM*	12%	11µM*	11µM*	0.56µM*

Screening results as filed in PubChem.
